Measurements from PubChem BioAssay.

Tested on: Plasmodium falciparum Sir2 (PF13_0152, Sir2A)
Experiment: pfSir2 binders on small-molecule microarrays, primary screen, biochemical, small-molecule microarray, 635 nm fluorescence (AID 1098);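 also: score merges spot fluorescence intensity with its signal-to-noise ratio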
Settings: small-molecule microarray binding, fluorescence 635 nm; higher = more signal

Structure (SMILES) | composite z-score
COc1ccc(OC[C@@H](CO)OC)cc1 | -0.276
COc1ccc(OC[C@H]2CN3[C@@H](CC[C@@H](C)[C@@H]3c3ccc(Br)cc3)C(=O)O2)cc1 | 0.233
Cc1ccc(S(=O)(=O)N[C@@H]2COC(=O)CC=C[C@@H](C)[C@H](NS(=O)(=O)c3ccc(C)cc3)COC(=O)[C@H](C)NC(=O)CC=C[C@H]2C)cc1 | -0.267
CC(C)CON=C1C[C@@H](O)[C@@H](O)[C@@H]2[C@@H]3C(=O)N(C(C)(C)C)C(=O)[C@@H]3CC[C@@H]12 | 1.08
CCOC(=O)CCN1C(=O)[C@H]2[C@H]3[C@H](O)[C@H](O)CC(=O)[C@@H]3CC[C@H]2C1=O | 0.414
CCOC(=O)[C@H](CC(C)C)NC(=O)CCC1CC(OC(=O)NCc2ccc3c(c2)OCO3)CC2(CCCC(COC(=O)NCCC(C)C)O2)O1 (stereo partly specified) | 0.0402

Tested on: not listed separately
Experiment: small-molecule microarray binders of probe aDKK1, primary screen, biochemical, biotinylated probe, 635/667 nm fluorescence (AID 1099);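 also: score merges 667nm spot fluorescence with signal to noise across triplicate slides; reference of the scale not given here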
Settings: higher = more signal

Structure (SMILES) | composite z-score
O=C1C[C@@H](O)[C@@H](O)[C@@H]2[C@@H]3C(=O)N(c4ccc(F)cc4F)C(=O)[C@@H]3CC[C@H]12 | -0.0704
Cc1cc(C)c(-c2cc([C@H](C)ON=C[C@@H](C)[C@H](OCc3ccccc3)C(C)C)on2)c(C)c1 | -0.143
CCN1C(=O)[C@H]2[C@H]3[C@H](O)[C@H](O)CC(=NOCC=C(C)CCC=C(C)C)[C@@H]3CC[C@H]2C1=O | -0.214
CC(CCC(=O)OC[C@H]1O[C@H](C#Cc2ccccc2)C=C[C@@H]1Oc1ccc(C)cc1)=NOC[C@@H](C)[C@H](OCc1ccccc1)C(C)C | -0.247
CCOC(=O)CCN1C(=O)[C@H]2[C@H]3[C@H](O)[C@H](O)CC(=NO[C@@H]4O[C@H](CO)[C@@H](O)[C@H](O)[C@H]4O)[C@H]3CC[C@H]2C1=O | 0.198
CC1(C)O[C@H]2OC([C@H](O)CON3C(=O)c4ccccc4C3=O)[C@H](O)[C@H]2O1 (stereo partly specified) | -0.467
CC(CCN1CCc2nc(-c3ccccc3)c(-c3ccccc3)cc2C1)=NO[C@H](C)c1cn([C@H](CO)Cc2ccccc2)nn1 | -0.0154
CON=C(C)CCN1CCCc2nc(C)c(C)cc21 | -0.117
CC(=O)OC[C@H]1O[C@@H](ON=C(C)CCC(=O)OC[C@H]2O[C@H](C#Cc3ccccc3)C=C[C@@H]2Oc2ccc(C)cc2)[C@H](OC(C)=O)[C@@H](OC(C)=O)[C@@H]1OC(C)=O | -0.148
CCN1C(=O)[C@H]2[C@H]3[C@H](O)[C@H](O)CC(=NO[C@H](C)c4cn([C@H](CO)Cc5ccccc5)nn4)[C@@H]3CC[C@H]2C1=O | 0.245
CC(=O)OC[C@H]1O[C@@H](ON=C(C)C)[C@H](OC(C)=O)[C@@H](OC(C)=O)[C@@H]1OC(C)=O | -0.191
CC(C)CON=C1C[C@@H](O)[C@@H](O)[C@@H]2[C@@H]3C(=O)N(c4ccc(F)cc4F)C(=O)[C@@H]3CC[C@@H]12 | -0.153
C=C(C)C(=O)OC[C@H]1CN2[C@@H](CC[C@@H](C)[C@@H]2c2ccc(Br)cc2)C(=O)O1 | -0.366
CC(CCN1CCCc2nc(C)c(C)cc21)=NOC[C@@H](O)COCc1ccco1 | 1.57
O=C1C=C[C@@H](O)[C@@H]2[C@@H]3C(=O)N(Cc4ccc5c(c4)OCO5)C(=O)[C@@H]3CC[C@@H]12 | -0.0574
CC(C)(C)N1C(=O)[C@H]2[C@H]3[C@H](O)[C@H](O)CC(=NOC[C@@H](O)COCc4ccco4)[C@@H]3CC[C@H]2C1=O | 0.774
C=CC[C@@H]1C=CC(ON=C(C)C)[C@@H](CO)O1 (stereo partly specified) | -0.011
CCC1=NOC(CCC2CC(OC(=O)NCc3cccc4c3OCO4)CC3(CCCC(COC(=O)NCCc4ccc(Cl)cc4)O3)O2)C1 (stereo unspecified) | -0.0936
C#CCCCON=C1C[C@@H](O)[C@@H](O)[C@@H]2[C@@H]3C(=O)N(C4CCCCC4)C(=O)[C@@H]3CC[C@@H]12 | 0.0266
CC(=O)OC[C@H]1O[C@H](CC=NOC[C@@H](O)COCc2ccco2)C=C[C@@H]1OC(C)=O | -0.233
CC(C)=NOC(C)CN1CCCc2nc(C)c(C)cc21 (stereo unspecified) | -0.446
CCOC(=O)[C@H](Cc1ccccc1)NC(=O)CCC1CC(OC(=O)NCc2cccc3ccccc23)CC2(CCCC(COC(=O)NCC3CCCCC3)O2)O1 (stereo partly specified) | -0.21
O=C1C[C@H](c2ccccc2)[C@H](c2ccc(Br)cc2)O1 | 0.0628
COC(=O)[C@H](C)NC(=O)CCC1CC(OC(=O)NCCc2ccc(F)cc2)CC2(CCCC(COC(=O)NCC3CCCCC3)O2)O1 (stereo partly specified) | -0.262
CN1CCc2nc(-c3ccccc3)c(-c3ccccc3)cc2C1 | -0.284
